# KB-V1 cytotox: kills drug-selected multidrug resistant KB-V1 cells. AID 1347076. KB-V1 MDR cells viability, CellTiter-Glo, 72 h. Potency, µM (series often up to 46.1 µM), actives largely listed as cytotoxic. 400,000 compounds, 3.4% hits; further: on the % scale 0 is the no-effect control and ±100 the full control effect; nearly all actives have a fitted effect of over 60% in size
#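 qHTS viability screen in drug-selected KB-V1 MDR cells: 72 h compound treatment at 37 degrees C, ATP luminescence end point.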
# KB-3-1 cytotox: KB-3-1 parental cell cytotoxicity. KB-3-1 viability, CellTiter-Glo ATP luminescence, 72 h. Potency, µM (doses to about 46.1 µM), actives largely listed as cytotoxic. 400,000 compounds, 1.4% hits; further: on the % scale 0 is the no-effect control and ±100 the full control effect; nearly all actives have a fitted effect of over 60% in size
#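 Multi-concentration cytotoxicity screen in KB-3-1 cells grown in DMEM lacking phenol red with 10% FBS. After 72 h at 37 °C with compound, ATP-dependent luminescence was recorded.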
# ATXN2 expr inh: reduces ATXN2 reporter expression in HEK-293 cells; 360,000 compounds, 0.72% hits; Potency, µM (highest dose often 57 µM), for inactives: at the top dose activity change, negative = inhibition, most hits filed as inhibitors; HEK-293 ATXN2-luciferase reporter, luminescence, 24 h; further: on the % scale 0 is the no-effect control and ±100 the full control effect; nearly all actives have a fitted effect of over 55% in size
#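 qHTS (up to 57 uM final) was run with 24 h compound exposure of reporter cells at 37 °C. Each well was multiplexed: SteadyGlo luminescence measured ATXN2-luciferase expression after a fluorogenic Gly-Phe-AFC viability readout (25 uM final).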
# S2 tox: reduces viability in counter-screen for ATXN expression inhibitors | S2 cells (HEK-293 line with an ATXN2-luciferase reporter) viability, CellTiter-Fluor protease fluorescence, 24 h | Potency, µM (highest dose often 56.7 µM), hits mostly cytotoxic | 400,000 compounds, 0.49% hits | AID 651635; further: nearly all actives have a fitted effect of over 40% in size
# HT1080 IDH1KD tx: kills HT-1080 cells with IDH1 knockdown; HT-1080 IDH1 knockdown viability, ATP luminescence, 48 h; 360,000 compounds, 2% hits; AID 686971; Potency, µM (top dose mostly 46.1 µM), without a hit: top-dose activity, negative = toxicity, actives largely listed as cytotoxic;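 further: 0% = DMSO wells and -100% = cell-free medium wells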
#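 Assay cells: HT-1080 with IDH1 knockdown, 750 per well, RPMI/5% FBS. Exposure: 48 h at 37 °C following 2 h pre-incubation. Read: CellTiter-Glo luminescence; fitted concentration-response, curve class assigned.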
# HT1080NT lethal: kills 2HG-producing HT-1080-NT fibrosarcoma cells; HT-1080-NT fibrosarcoma viability, CellTiter-Glo ATP luminescence, 48 h; Potency, µM (series often up to 46.1 µM), inactives show at the top dose activity, negative = less viability, hits mostly cytotoxic; 360,000 compounds, 1.6% hits; AID 686970;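 further: NT is the 2HG producing partner of a matched IDH1 knockdown line; 0% = DMSO-treated cells and -100% = media-only wells without cells; nearly all actives have a fitted effect of over 55% in size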
#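 HT-1080-NT; 750 cells/well; 5% FBS RPMI; 48 h compound, 37 degrees C; CellTiter-Glo luminescence; curve fitting and curve-class assignment.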
# * = called active by the depositor; i = inactive; ? = inconclusive; / = not tested or not shown; [ ] = dose if it differs, or a comment. Most compounds without a hit are left out; they make up all but 6.2% or so of the library. The call rests on the fitted dose curve; in most records, active means well fitted curve in the direction sought with a large enough effect; inconclusive means small, poorly fitted or top-dose-only effect, or another doubt; inactive means no such curve, though single readings can be large; an effect the other way counts as inactive or inconclusive. Potency means the concentration at half of the fitted maximal effect.
SMILES,KB-V1 cytotox,KB-3-1 cytotox,ATXN2 expr inh,S2 tox,HT1080 IDH1KD tx,HT1080NT lethal
CC(C)COc1ccc(C(=O)N(Cc2cccc(F)c2)C2CCS(=O)(=O)C2)cc1 (centres undefined),i,i,/,/,/,/
COc1ccc(-c2noc(CN(C(=O)C(C)(C)C)C(C)C)n2)cc1,21µM*,i,20%,i,9%,8%
CCCCc1c(-c2ccc(F)cc2)ncn1CCc1ccccc1OC,12µM*,?,?,/,?,?
CCCCN(CCCNC(=O)c1ccc2c(c1)NC(=O)CN2C)c1ccccc1,i,?,/,18µM*,?,?
COc1ccc(C(=O)NC(=S)N2CCCC2)cc1,i,i,-3%,?,9%,15%
COCCNc1nc(NCCNC(C)=O)c2sc(-c3ccccc3)cc2n1,i,i,-9%,i,?,?
CCOC(=O)c1cc(NC(=O)C2C3CCC(O3)C2C(=O)O)cc(C(=O)OCC)c1 (centres undefined),23µM*,i,-4%,i,?,-5%
COc1ccc(OCC(=O)Nc2ccccc2N2CCCCC2)cc1,i,?,-26%,i,4.1µM*,3.3µM*
C=CCN(c1ccc(C(=O)Nc2ccc(C)cc2)cc1)S(C)(=O)=O,i,i,14%,i,-5%,5%
O=C(/C=C/c1cn(-c2ccccc2)nc1-c1cccc(Cl)c1)N1CCN(c2ccccn2)CC1,23µM*,?,-26%,?,-4%,-29%
COc1ccc2cc(Br)ccc2c1CC(=O)NC1CC(C)(C)NC(C)(C)C1,?,i,?,i,16µM*,?
CCOc1ccc(-c2cc(C(=O)N3CCN(c4ccc(C)cc4)C(C)C3)c3ccccc3n2)cc1 (centres undefined),i,i,14%,i,/,/
O=C(Nc1cccc2c(=O)cc(-c3nn[nH]n3)oc12)c1ccc(OCCCCc2ccccc2)cc1,/,/,31%,i,/,/
Cc1ccc(N2C(=O)CC(Sc3nc(C)cc(C)n3)C2=O)cc1 (centres undefined),?,?,/,i,?,?
O=C(Nc1cc(S(=O)(=O)N2CCOCC2)ccc1N1CCCC1)C1COc2ccccc2O1 (centres undefined),i,i,-16%,?,-2%,1%
O=C(CSc1ncccn1)N1CCN(C(c2ccccc2)c2ccccc2)CC1,18µM*,i,3%,i,13%,?
Cc1ccccc1OCC(O)Cn1c(NCc2ccco2)nc2c1c(=O)n(C)c(=O)n2C (centres undefined),?,i,-4%,i,0%,-22%
Cc1ccc(-c2noc(-c3cccnc3NCc3ccc(Cl)cc3)n2)cc1,i,i,56%,i,/,/
CCc1ccc(NCc2cc3cc4c(cc3n(CC(=O)Nc3ccc(Cl)cc3)c2=O)OCO4)cc1,i,?,5%,i,/,/
CCCCc1cc2c(c(NC(=O)CC)n1)c(=O)oc1ccccc12,16µM*,i,13%,i,1%,-10%
COc1ccc(NC(=O)CN(C)C(=O)c2ccc3ccccc3c2)cc1,i,i,2%,i,0%,-9%
CC(=O)c1c(C)[nH]c(C(=O)CSc2nnc(-c3ccco3)n2Cc2ccccc2)c1C,18µM*,i,-19%,i,-20%,-1%
Cc1cc(C(=O)OCC(=O)N2CC(=O)Nc3ccccc32)c(C)n1-c1ccccc1,16µM*,i,-10%,i,7%,10%
Cn1c(SCC(=O)N2c3ccccc3Sc3ccc(Cl)cc32)nnc1-c1ccco1,23µM*,i,-5%,i,7%,0%
CCCCCCn1ccc(=N)cc1,i,8.2µM*,?,i,-15%,-13%
SMILES,KB-V1 cytotox,KB-3-1 cytotox,ATXN2 expr inh,S2 tox,HT1080 IDH1KD tx,HT1080NT lethal
CN(C)c1cccc(-c2cc(N3CCC(C(N)=O)CC3)ncn2)c1,i,?,/,/,/,/
C=C1C(=O)C23C(O)C1CCC2C12CCCC(C)(COC(C)=O)C1C(O)C3(O)OC2 (centres undefined),?,13µM*,?,7.1µM*,1.8µM*,8.2µM*
CC(=O)Nc1ccc(S(=O)(=O)Nc2cccc(-c3nc4cc(C)ccc4o3)c2)cc1,?,18µM*,/,i,15%,-1%
O=c1[nH]c2cc([N+](=O)[O-])ccc2c2ccccc12,?,i,-39%,i,?,-14%
COc1nc(N)nc(NC(=O)c2cccs2)c1N=O,i,i,2%,?,18µM*,16µM*
Cc1ccc2nc(COc3ccccc3NC(=O)C(C)(C)C)cc(=O)n2c1,i,i,/,/,/,/
O=C(Nc1nnc(CSCc2ccc(Cl)cc2)s1)c1cccc([N+](=O)[O-])c1,i,i,-19%,i,6%,3%
COc1ccc(NC(=O)CSc2n[nH]c(-c3ccccn3)n2)cc1,i,?,?,i,?,-15%
Cc1ccc(S(=O)(=O)NCCCNS(=O)(=O)c2ccc(C)cc2)cc1,15µM*,i,-8%,?,0%,7%
COc1ccc(CN2CCc3cc(OC)c(OC)cc3C2)cc1O,16µM*,?,-3%,i,-10%,1%
CCC(C)(C)OC(=O)N[C@@H](Cc1c[nH]c2ccccc12)C(=O)N[C@@H](CCSC)C(=O)N[C@@H](CC(=O)O)C(=O)N[C@@H](Cc1ccccc1)C(N)=O,/,/,/,i,/,/
CCCCc1nn2c(=O)cc(COC(=O)c3cccc(NC(=O)CCc4ccccc4)c3)nc2s1,i,i,3%,i,/,/
Cc1onc(-c2ccccc2)c1C(=O)N/N=C/C(Br)=C/c1ccccc1,15µM*,?,-24%,i,-16%,2%
CN1CCCC(CNC(=O)c2cnn(-c3ncc4c(n3)-c3ccccc3CC4)c2C2CC2)C1 (centres undefined),/,/,/,i,/,/
CCc1ccc2oc(C(=O)N3CCN(c4ccccc4OC)CC3)cc(=O)c2c1,23µM*,18µM*,-35%,i,13µM*,?
CC12CCC(=O)N1C(C(=O)N1CCN(c3ccc([N+](=O)[O-])cc3)CC1)CS2 (centres undefined),18µM*,i,7%,?,?,14%
O=C(CSCc1cc(=O)c2cc(F)ccc2[nH]1)Nc1ccccc1Cl,?,i,-8%,i,/,/
